Sm TGR block: qHTS Assay for the Inhibitors of Schistosoma Mansoni Peroxiredoxins; AID 485364, 2010; purified TGR, DTNB reduction, TNB absorbance 405 nm; hit rate 3% among 360,000; Potency, µM (top dose mostly 114 µM), for the others: top-dose activity change, negative = inhibition, actives largely listed as inhibitors; note: potency is the fitted concentration of half-maximal effect; % is set by controls: 0 for no effect and ±100 for the full control effect; nearly all actives have a fitted effect of over 60% in size
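Kinetic colorimetric format: TGR-catalysed, NADPH-driven DTNB reduction monitored via TNB absorbance. Enzyme dispensed at 20 nM; compound exposure 15 min at room temperature before reaction start.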
HCMV inh: qHTS Assay for inhibitors of the human cytomegalovirus (HCMV); activity change, negative = inhibition, % at 57.5 µM; hit rate 4.5% among 410,000; HFF cells, HCMV-luciferase reporter, 72 h; stronger effect = lower value; in the data active = activity change below about -60%; inconclusive = no clear call, values can overlap the other calls; inactive = above about -39%; note: % is set by controls: 0 for no effect and ±100 for the full control effect
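After 16 h attachment at 37C, HFF cells received test compound and HCMV-luciferase (1 PFU/cell); reporter luminescence read 72 h later, data normalized against buffer-only and known inhibitor Salinomycin.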
Pf growth 96h: Primary qHTS for delayed death inhibitors of the malarial parasite plastid, 96 hour incubation; Potency, µM (doses to about 28.7 µM), inactives show at the top dose activity change, negative = inhibition, actives largely listed as inhibitors; hit rate 6.9% among 320,000; P. falciparum luciferase reporter growth, 96 h; AID 504834, 2011; note: potency is the fitted concentration of half-maximal effect; % is set by controls: 0 for no effect and ±100 for the full control effect
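Compounds incubated with erythrocytes infected by luciferase-expressing P. falciparum (2% hematocrit, 0.05% parasitemia final) for 96 hours, 37 C in 5% CO2. Growth inhibition scored as decreased luciferase luminescence.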
Pf growth 48h: Primary qHTS for delayed death inhibitors of the malarial parasite plastid, 48 hour incubation | P. falciparum luciferase growth in erythrocytes, 48 h | Potency, µM (top dose mostly 28.7 µM), inactives show at the top dose activity change, negative = inhibition, most hits filed as inhibitors | AID 504832, 2011 | hit rate 5.9% among 310,000; note: potency is the fitted concentration of half-maximal effect; % is set by controls: 0 for no effect and ±100 for the full control effect
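Erythrocytes infected with P. falciparum carrying an integrated firefly luciferase reporter (2% hematocrit, 0.1% parasitemia final) were exposed to compounds in RPMI 1640 with 0.5% Albumax at 37 C, 5% CO2. Growth inhibition was scored as reduced luminescence.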
HCV inh: qHTS Assay for Inhibitors of Hepatitis C Virus (HCV). hit rate 3.4% among 340,000. Huh7.5.1 HCVcc-Cre infection, luciferase reporter, 44 h. AID 651820, 2012. Potency, µM (series often up to 41.8 µM), inactives show top-dose activity change, negative = inhibition, hits mostly inhibitors; note: potency is the fitted concentration of half-maximal effect; % is set by controls: 0 for no effect and ±100 for the full control effect
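After 44 h co-culture of compound, cells and HCVcc-Cre (~0.5 moi), substrate is added for 15 min at room temperature and luciferase measured over 15 sec. Cells were seeded at 1,000/well and pre-cultured 4 h.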
SARS PLP yeast: qHTS of Yeast-based Assay for SARS-CoV PLP. AID 485353, 2010. Potency, µM (highest dose often 32.9 µM), without a hit: at the highest dose activity, positive = growth rescue, usual class: activators. hit rate 0.19% among 330,000. S. cerevisiae expressing SARS-CoV PLpro, growth rescue; calls by dose curve; note: potency is the fitted concentration of half-maximal effect; 0% is about no effect; nearly all actives have a fitted effect of over 55% in size
* marks the source's active call; other numbers are inactive results; ! = repeats disagree; [ ] = dose if it differs, or a comment. In the library only some 15% were active in any assay of this set; here they are far more common. Unless noted, calls come from the whole dose curve; as a rule, active = well fitted curve in the direction sought with a large enough effect; inconclusive = small, poorly fitted or top-dose-only effect, or another doubt; inactive = no such curve, though single readings can be large; an effect the other way counts as inactive or inconclusive.

`Cc1cc(NC(=O)CCCC(=O)N(CC(=O)NC2CCCCC2)c2ccccc2)no1` gave Sm TGR block inconclusive, HCMV inh 10.5, Pf growth 96h 1.4%, Pf growth 48h -22.1%, HCV inh 3.5% and SARS PLP yeast 0.7%.
For Cc1ccccc1Cn1c(=O)n(CCCCC(=O)NCc2ccccc2Cl)c(=O)c2ccccc21 the results were Sm TGR block 1.4% and HCMV inh 16.8.
CCOC(=O)N1CCc2c(sc3c2c(=O)n(Cc2ccccc2)c(=O)n3Cc2c(F)cccc2Cl)C1 was read as Sm TGR block 1.7% and HCMV inh -68.1*.
Cc1ccc(S(=O)(=O)N2CCCC(C(=O)NCc3ccco3)C2)cc1Cl (stereo not given) was read as Sm TGR block -23.8%, HCMV inh 18.6, Pf growth 96h 13.1µM*, Pf growth 48h inconclusive, HCV inh -7.9% and SARS PLP yeast 4.4%.
For COc1ccc(S(=O)(=O)N2CCOCC2)cc1NC(=O)Cc1ccc2c(c1)OCCO2 the results were Sm TGR block -18.1%, HCMV inh -26.7, Pf growth 96h -47.6%, Pf growth 48h inconclusive, HCV inh 2.9% and SARS PLP yeast 11.7%.
Screening O=[N+]([O-])c1nn(-c2ccc3c(c2)OCCO3)n(O)c1=NC1CCCCCC1 returned Sm TGR block 35.5µM*, HCMV inh inconclusive, Pf growth 96h 4.8%, HCV inh -26.8% and SARS PLP yeast -18.3%.
Screening CC(C)[C@H](N)C(=O)OCCOCn1cnc2c(=O)[nH]c(N)nc21 returned Sm TGR block inconclusive, HCMV inh -6.3, Pf growth 96h inconclusive, Pf growth 48h 0.4% and HCV inh 0.501µM*!.
Screening Cc1ccc(NCC(=O)c2ccc(C)cc2)cc1 returned Sm TGR block 0.0%, HCMV inh 57.4, Pf growth 96h -14.4%, Pf growth 48h 45.9%, HCV inh 7.4% and SARS PLP yeast 16.6%.
`O=C(Cc1c(C(=O)O)[nH]c2ccccc12)Nc1ccc2c(c1)OCO2` gave Sm TGR block 5.5%, HCMV inh 31.6, Pf growth 96h 13.1µM*, Pf growth 48h inconclusive, HCV inh 13.4% and SARS PLP yeast 0.1%.
`Cc1ccc(S(=O)(=O)N(CC(=O)N/N=C/c2cccc(C)c2)c2cccc3cccnc23)cc1` gave Sm TGR block 3.4%, HCMV inh inconclusive, Pf growth 96h -23.2%, Pf growth 48h inconclusive and HCV inh -13.9%.
For Cc1ccc(C)n1C1C(=O)N(Cc2ccc(C(F)(F)F)cc2)c2ccccc21 (stereo not given) the results were HCMV inh 30.4.
CCOc1ccc2nc(Cl)c(C3CC(c4ccco4)=NN3S(C)(=O)=O)cc2c1 (stereo not given) was read as Sm TGR block 31.6µM*, HCMV inh 4.7, Pf growth 96h inconclusive, Pf growth 48h inconclusive, HCV inh inconclusive and SARS PLP yeast -0.4%.
Screening CC(=O)c1ccc(OC(=O)/C=C/c2ccccc2)cc1 returned Sm TGR block -21.0%, HCMV inh 23.2, Pf growth 96h 10.4µM*, Pf growth 48h 19.8%, HCV inh 17.1% and SARS PLP yeast 9.8%.
For COc1cccc(NC(=O)CN(C)C(=O)c2ccc(COc3ccccc3)o2)c1 the results were Sm TGR block -3.6%, HCMV inh 75.3, Pf growth 96h 14.7µM*, Pf growth 48h 14.7µM*, HCV inh 0.1% and SARS PLP yeast -5.9%.
For CCOC(=O)c1ccc(NC(=S)Nc2ccccc2)cc1 the results were Sm TGR block inconclusive, HCMV inh 13.2, Pf growth 96h 34.4%, Pf growth 48h 44.0%, HCV inh inconclusive and SARS PLP yeast -16.3%.
Screening O=C(N/N=C/c1ccc(C(F)(F)F)cc1)c1ccncc1 returned Sm TGR block -0.3%, HCMV inh -14.9, Pf growth 96h 1.65µM*, Pf growth 48h -6.4%, HCV inh -12.8% and SARS PLP yeast -5.6%.
`O=C(Cn1ncc(Cl)c(Cl)c1=O)Nc1ccc2c(c1)OCO2` gave Sm TGR block 44.7µM*, HCMV inh -101.9*, Pf growth 96h -4.3%, Pf growth 48h -15.1%, HCV inh inconclusive and SARS PLP yeast -18.5%.
Screening CCN(CC)S(=O)(=O)c1ccc(C2=NOC3(C2)N(C)c2ccccc2C3(C)C)cc1 (stereo not given) returned Sm TGR block 6.2%, HCMV inh -75.9*, Pf growth 96h 13.1µM*, Pf growth 48h 11.7µM*, HCV inh -13.3% and SARS PLP yeast -3.2%.
For Oc1cc(CNCc2ccccc2)c(O)cc1CNCc1ccccc1 the results were HCMV inh 25.5 and HCV inh 13.0%.
For Cc1ccc(S(=O)(=O)N(CC(=O)N/N=C\c2cccs2)c2cccc3cccnc23)cc1 the results were Sm TGR block -5.8%, HCMV inh -62.6*, Pf growth 96h 9.1%, Pf growth 48h -9.3%, HCV inh inconclusive and SARS PLP yeast -6.8%.
For CN(CC(=O)Nc1ccccc1-c1ccccc1)Cc1ccccc1Cl the results were Sm TGR block 11.9%, HCMV inh inconclusive, Pf growth 96h inconclusive, Pf growth 48h inconclusive, HCV inh -27.8% and SARS PLP yeast -10.0%.
`COc1ccc(-c2nc(CSCC(=O)NCc3ccco3)c(C)o2)cc1` gave Sm TGR block 44.7µM*, Pf growth 48h inconclusive, HCV inh -8.3% and SARS PLP yeast 12.0%.
For Cc1c(C(=O)Nc2cccc(F)c2)cnn1-c1ccccc1 the results were Sm TGR block -0.7%, HCMV inh 44.2, Pf growth 96h -11.2%, Pf growth 48h 262.1%, HCV inh 11.2µM* and SARS PLP yeast -11.3%.
Screening COc1ccc(N2C(=O)CC(N(CCc3ccc(S(N)(=O)=O)cc3)C(=S)Nc3ccccc3)C2=O)cc1 (stereo not given) returned Sm TGR block 0.3%, HCMV inh 0.4, Pf growth 96h inconclusive, Pf growth 48h inconclusive, HCV inh -17.3% and SARS PLP yeast 3.7%.
`COc1ccc(/C=N/NC(=O)c2[nH]c3ccc(Br)cc3c2-c2ccccc2)c(C(=O)O)c1OC` gave Sm TGR block -7.7%, HCMV inh -62.9*, Pf growth 96h 30.6%, Pf growth 48h 6.4%, HCV inh 10.9% and SARS PLP yeast -1.1%.
`FC(F)(F)c1nc(N2CCCC2)ncc1-c1nnnn1-c1ccc(Cl)cc1` gave Sm TGR block -27.8%, HCMV inh -65.1*, Pf growth 96h -1.9%, HCV inh 10µM* and SARS PLP yeast -18.9%.
Screening Cc1ccc(CNC(=O)c2ccc(N3CCC4(CC3)CC(c3cccc(Br)c3)=NO4)c(N)c2)cc1 returned Sm TGR block -2.8%, HCMV inh -11.6, Pf growth 96h inconclusive, Pf growth 48h inconclusive, HCV inh inconclusive and SARS PLP yeast -5.9%.
